AHR act: activators of human aryl hydrocarbon receptor; activation, % at 5 µM; hit rate 2.5% among 320,000; P35869; AHR-responsive luciferase reporter cells, luminescence; in the data active = activation above about 47%
Target sequence (P35869 whole entry, looked up): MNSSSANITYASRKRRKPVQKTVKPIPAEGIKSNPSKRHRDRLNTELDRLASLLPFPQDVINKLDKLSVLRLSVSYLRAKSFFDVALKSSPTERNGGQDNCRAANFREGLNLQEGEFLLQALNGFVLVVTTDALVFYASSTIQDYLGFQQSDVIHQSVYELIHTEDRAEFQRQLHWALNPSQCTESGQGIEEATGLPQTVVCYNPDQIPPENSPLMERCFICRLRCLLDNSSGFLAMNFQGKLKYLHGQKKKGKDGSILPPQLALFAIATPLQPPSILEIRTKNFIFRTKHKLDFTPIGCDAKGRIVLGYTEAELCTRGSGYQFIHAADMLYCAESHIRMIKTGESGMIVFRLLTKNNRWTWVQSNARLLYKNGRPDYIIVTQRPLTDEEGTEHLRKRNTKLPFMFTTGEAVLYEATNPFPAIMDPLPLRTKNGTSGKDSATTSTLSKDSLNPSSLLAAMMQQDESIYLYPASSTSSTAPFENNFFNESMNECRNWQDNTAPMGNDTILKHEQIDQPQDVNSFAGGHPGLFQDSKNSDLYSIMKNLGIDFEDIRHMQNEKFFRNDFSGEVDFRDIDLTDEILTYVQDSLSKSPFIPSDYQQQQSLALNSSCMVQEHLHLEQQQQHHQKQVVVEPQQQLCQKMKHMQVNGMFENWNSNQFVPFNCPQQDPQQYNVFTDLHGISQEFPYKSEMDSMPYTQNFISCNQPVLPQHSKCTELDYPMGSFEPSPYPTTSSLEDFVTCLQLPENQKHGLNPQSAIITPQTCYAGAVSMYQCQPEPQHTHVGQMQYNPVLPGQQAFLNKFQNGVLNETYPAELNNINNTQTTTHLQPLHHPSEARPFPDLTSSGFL
PLC-gamma1 inh: PLC-gamma1 (human) inhibition, primary screen. P19174. inhibition, % at 12.2 µM. hit rate 0.84% among 370,000. purified PLC-gamma1, fluorogenic substrate, fluorescence. AID 720700; in the data active = inhibition above about 9.5%
HGIII-sPLA2 inh: Inhibits HGIII-sPLA2 liposome hydrolysis, primary screen. AID 743126. inhibition, % at 12.2 µM. QFRET BODIPY PC-A2 liposome hydrolysis, fluorescence. hit rate 0.56% among 370,000;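 active = inhibition above mean plus 3 SD of compounds lying within the high and low control bounds, cut at about 19% in these data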
CR mimetic SO: caloric restriction mimetics inhibiting age-related superoxide in yeast | S. cerevisiae aged cells, superoxide DHE fluorescence; hits give low values | superoxide response (% of plate mean), % at 10 µM | hit rate 0.18% among 330,000;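 active = superoxide response under a set limit, about three screen SD below normal, cut at about 65% in these data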;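 note: yeast aged for seven days with compound at 30 °C before DHE staining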
PLCb3 inh: PLC-beta3 (human) inhibition, primary screen. Purified PLC-beta3, fluorogenic substrate, fluorescence. inhibition, % at 12.2 µM. Q01970. hit rate 0.18% among 370,000; in the data active = inhibition above about 11%
HIF activator: HIF pathway transcriptional activation. U2OS HRE-luciferase reporter, luminescence; normalized: DMSO 0%, desferrioxamine 100%. activation, % at 7.5 µM (by protocol). hit rate 0.32% among 300,000. AID 1910;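 active = mean activation of at least 10% of the iron chelator positive control signal, with at least half of replicates also reaching 10%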
AHR act confirm: human AHR activation, confirmation | shares compounds with AHR act | activation, % at 9 µM | hit rate 87% among 2,300 | human cells, AHR-responsive luciferase reporter, luminescence; in the data active = activation above about 49%;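 note: HepG2 hepatoma cells carrying a DRE-driven firefly luciferase reporter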
PXR act counter: PXR activation, counter-screen for AHR activators. shares compounds with AHR act. cell-based PXR reporter, luciferase luminescence. activation, % at 11.6 µM. hit rate 88% among 2,300; in the data active = activation above about 11%;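 note: human hepatoma DPX-2 cells expressing full-length human PXR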
Large screens that a line does not name were inactive (follow-up assays come after a bar, where shown). Most compounds without a hit are left out; they make up all but 3.9% or so of the library.

Cc1ccc(NC(C)C(=O)N/N=C/c2c[nH]c3ccccc23)cc1 (stereo not given)	none
Clc1ccc(-c2cc3ccccc3[nH]2)cc1	AHR act 91 | AHR act confirm inactive | PXR act counter inactive
C=CCCC(=O)Nc1nc(C)c(-c2csc(Nc3cc(OC)ccc3OC)n2)s1	AHR act 117 | AHR act confirm 69 | PXR act counter 62
CCOC(=O)[C@]12CCCCC/C=C\1N(Cc1ccc(OC)cc1)C(=O)[C@H]2CC(=O)NCC1CCCCC1	none (no result: AHR act, CR mimetic SO, HIF activator)
Cc1ccc(NC2=C(NC(=O)c3ccccc3)C(=O)c3ccccc3C2=O)cc1Cl	AHR act 104.3 | AHR act confirm 106.3 | PXR act counter 92.9
C=CCn1c(O)c(N=NC(=O)CNC(=O)c2ccncc2)c2ccccc21	AHR act 99.5 | AHR act confirm 70.5 | PXR act counter 42.6
O=C(COC(=O)c1cc(S(=O)(=O)N2CCCCC2)ccc1Cl)NC1CCCCC1	none (no result: AHR act, CR mimetic SO, HIF activator)
Fc1ccc(/C=N/Nc2ncnc3nc[nH]c23)cc1F	AHR act 103 | AHR act confirm 65 | PXR act counter 32
CC(/C=C/c1ccccc1)=N\Nc1nc(C)cc(C)n1	AHR act 89 | AHR act confirm inactive | PXR act counter 28
Cn1c(-c2ccsc2)c(-c2cccs2)c2cc(-c3ccc4[nH]ccc4c3)ccc21	none (no result: HIF activator)
COCCn1c(N)c(N(Cc2ccccc2)C(=O)c2oc3ccccc3c2C)c(=O)[nH]c1=O	none
COc1ccc(Cl)cc1NC(=S)N1CCN(c2ccccn2)CC1	none
CCn1ncc(-c2cc(C(=O)O)no2)c1C	AHR act 80.4 | AHR act confirm inactive | PXR act counter inactive
Cc1ccc(NCC(=O)N/N=C/c2c[nH]c3ccccc23)cc1	AHR act 158 | AHR act confirm 111 | PXR act counter 19
Cc1cccc(NC(=O)c2sc3nc(N)c(C#N)cc3c2N)c1	AHR act 111 | AHR act confirm 61 | PXR act counter 29
Cc1ccc(-c2nc3ccccn3c2C=O)cc1	none
Cc1ccc(S(=O)(=O)CCC(=O)OCC(=O)N(C)c2ccccc2)cc1	none (no result: AHR act, CR mimetic SO, HIF activator)
O=[N+]([O-])c1ccc(NN=Cc2ccccc2O)nc1	none (no result: AHR act, CR mimetic SO, HIF activator)
CC(=O)N1CC(C(=O)Nc2ccc3c(c2)OCO3)Oc2ccccc21 (stereo not given)	AHR act 102 (no result: HIF activator) | AHR act confirm 121 | PXR act counter 34
Cc1ccc(-n2sc3ccccc3c2=O)cc1	AHR act 79.9 | AHR act confirm 74.1 | PXR act counter 30.4
CN(C)S(=O)(=O)Oc1ccc(Cl)cc1C(=O)Nc1ccc(F)cc1F	AHR act 80.5 | AHR act confirm 80.5 | PXR act counter 191.2
Cn1nc(C(=O)Nc2ccccc2N2CCCC2)c2ccccc2c1=O	AHR act 114 | AHR act confirm 82 | PXR act counter 74
O=C(NCc1ccccc1)C(c1ccccc1)n1c(-c2ccccn2)nc2ccccc21 (stereo not given)	none (no result: AHR act, CR mimetic SO, HIF activator)
O=C(COC(=O)c1ccccc1O)NC12CC3CC(CC(C3)C1)C2	none (no result: HIF activator)
COC(=O)[C@]12C[C@H](CC(=O)NCc3cccs3)C(=O)N(Cc3cccc4ccccc34)C1=C[C@H](C1CCCC1)O[C@@H]2C	none (no result: AHR act, CR mimetic SO, HIF activator)
NC(=O)c1c(NC(=O)c2cc3ccccc3o2)sc2c1CCC2	AHR act 86 | AHR act confirm 48 | PXR act counter inactive
Cc1c(C(=O)N2c3ccccc3CC2C)oc2ccccc12 (stereo not given)	AHR act 85.4 | AHR act confirm 73.7 | PXR act counter 27.5
CCOC(=O)C1CCN(Cc2ccc(OC)cc2OC)CC1	none
O=C(CSc1nc2ccccc2c(=O)n1-c1ccccc1)Nc1ccc2c(c1)CCC2	none (no result: AHR act, CR mimetic SO, HIF activator)
CN(NC(=O)c1ccc(Cl)cc1)c1ncc(C(F)(F)F)cc1Cl	none (no result: HIF activator)
COC(=O)/C(=C(O)\C=C\c1ccccc1[N+](=O)[O-])c1nc2ccccc2[nH]1	AHR act 92 | AHR act confirm 113 | PXR act counter 47
Cc1ccc(-c2cc(-c3cccs3)[nH]n2)c(O)c1	AHR act 109 | AHR act confirm 118
COCCCN1C(=O)C(CC(=O)NCC2CCCCC2)CC(C(=O)N2CCOCC2)=C1C (stereo not given)	none (no result: AHR act, CR mimetic SO, HIF activator)
O=C(Nc1ccc2[nH]ccc2c1)c1cc(-c2ccc(Cl)cc2)nc2ccccc12	none (no result: AHR act, CR mimetic SO, HIF activator)
COc1ccc(N=Nc2nc3cc(Br)c(Br)cc3n2C)c(OC)c1	AHR act 83.1 (no result: HIF activator) | AHR act confirm 56.6 | PXR act counter 18.4
CCN(CC)CCN1C(=O)C(O)=C(C(C)=O)C1c1ccccc1[N+](=O)[O-] (stereo not given)	none
Nc1ccc(Nc2nc(-c3cccs3)cs2)cc1	AHR act 117.1 | AHR act confirm inactive | PXR act counter 16.2
CC1(C)CC(=O)C=C(NC2CCCC(O)C2)C1 (stereo not given)	none
O=C(Nc1ccccc1C(F)(F)F)OC1CC2CC1[C@H]1CCCCN1C2 (stereo not given in full)	none (no result: AHR act, CR mimetic SO, HIF activator)
CN1C2=N[C@@H](c3ccc4ccccc4c3)CC(=O)N2/C(=C\c2ccccc2)[C@H]1c1ccccc1	none (no result: AHR act, CR mimetic SO, HIF activator)
O=C(Nc1cccc(-c2cn3c(n2)SCC3)c1)c1ccc2ccccc2n1	AHR act 93.7 | AHR act confirm 54.2 | PXR act counter 39.0
CNC(=S)N/N=C1\C(=O)c2cccc3cccc1c23	AHR act 89.8 | AHR act confirm 114.0 | PXR act counter 38.5
Cc1ccc(SCCC(=O)NCC2CCCO2)cc1 (stereo not given)	none
COc1ccc(-c2[nH]ncc2/C=N\NS(=O)(=O)c2ccccc2)cc1OC	AHR act 91.8 | AHR act confirm inactive | PXR act counter 23.9
Cc1c(C(=O)OCC(C)C)[nH]c2c1C(=O)CC(c1ccco1)C2 (stereo not given)	none
CC(=O)Nc1sc2c(c1-c1nc3ccccc3s1)CCN(C(C)C)C2	AHR act 172 (no result: PLC-gamma1 inh, HGIII-sPLA2 inh, PLCb3 inh, HIF activator) | AHR act confirm 70
CCOc1ccc(-c2cc(C)n3nc(C(N)=O)cc3n2)cc1	AHR act 79.2 | AHR act confirm 67.7
CCOC(=O)c1c(C)[nH]c(C)c1C(=O)CSc1nc2ccccc2n1CCC#N	AHR act 99 | AHR act confirm inactive | PXR act counter 79
CN1CCN(Cn2cc(/C=C/C(=O)c3ccccc3)c3ccccc32)CC1	AHR act 86 (no result: PLC-gamma1 inh, HGIII-sPLA2 inh, PLCb3 inh) | AHR act confirm 110 | PXR act counter 47
CCc1ccc(-c2csc(-c3c[nH]c4ccccc34)n2)cc1	AHR act 87 | AHR act confirm 124 | PXR act counter 29
Cc1nn2c(-c3ccc(F)cc3)ccnc2c1Br	AHR act 82 | AHR act confirm 109 | PXR act counter 25
CC(C)(C)C(=O)c1c(N)[nH]c(C(=O)c2ccccc2)c1-c1ccc([N+](=O)[O-])cc1	none (no result: AHR act, CR mimetic SO, HIF activator)
CCN(CC)C(=O)CSc1nc(-c2cccs2)cc(-c2cccs2)c1C#N	none
Cc1[nH]n(C(N)=S)c(=O)c1N=Nc1ccc(Br)cc1	AHR act 108 | AHR act confirm 135 | PXR act counter 40
c1ccc(-c2nc3ccccc3o2)nc1	none
COc1cccc(C(=O)NC2=NCCS2)c1	AHR act 133 | AHR act confirm 55 | PXR act counter 13
CNc1nc(C)c([N+](=O)[O-])c(Nc2ccc(OC)cc2)n1	none (no result: AHR act)

Compound activity: PubChem, several laboratories
